# Source: PubChem BioAssay (National Center for Advancing Translational Sciences (NCATS))
# TDP1 cell CPT: qHTS for Inhibitors of human tyrosyl-DNA phosphodiesterase 1 (TDP1): qHTS in cells in presence of CPT; chicken DT40 Tdp1-/-;hTDP1 cells + 20 nM CPT, ATP luminescence, 48 h; Potency, µM (doses to about 46.2 µM), actives largely listed as inhibitors; 12% of 420,000 active; AID 686979, 2013; further: nearly all actives have a fitted effect of over 55% in size
#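 Chicken DT40 Tdp1-/- cells stably complemented with human TDP1 were seeded at 400 cells/well in medium containing 20 nM camptothecin, exposed to pin-transferred compounds, and grown at 37 °C for at least 48 hr. Viability was read as ATP luminescence.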
# HT1080 IDH1KD tx: qHTS for induction of synthetic lethality in tumor cells producing 2HG: qHTS for the HT-1080-IDH1KD cell line | HT-1080 IDH1 knockdown viability, ATP luminescence, 48 h | Potency, µM (series often up to 46.1 µM), most hits filed as cytotoxic | 2% of 360,000 active | AID 686971, 2013
#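 HT-1080-IDH1KD cells (IDH1 knocked down), 750/well in RPMI with 5% FBS, treated with compound 48 h at 37 degrees C. Viability by CellTiter-Glo luminescence, normalised to DMSO and no-cell wells; concentration-response curves classed.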
# HT1080NT lethal: qHTS for induction of synthetic lethality in tumor cells producing 2HG: qHTS for the HT-1080-NT fibrosarcoma cell line. HT-1080-NT fibrosarcoma viability, CellTiter-Glo ATP luminescence, 48 h. Potency, µM (series often up to 46.1 µM), hits mostly cytotoxic. 1.6% of 360,000 active;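 further: NT is the 2HG producing partner of a matched IDH1 knockdown line; nearly all actives have a fitted effect of over 55% in size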
#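 Fibrosarcoma NT cells, 750 per well in 5% FBS RPMI, were exposed to compound for 48 hours. Viability: CellTiter-Glo luminescence.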
# TDP1 cell noCPT: qHTS for Inhibitors of human tyrosyl-DNA phosphodiesterase 1 (TDP1): qHTS in cells in absence of CPT. 15% of 420,000 active. AID 686978, 2013. DT40 Tdp1-/- hTDP1 cells, no CPT, ATP luminescence, 48 h. Potency, µM (highest dose often 46.2 µM), usual class: inhibitors; further: nearly all actives have a fitted effect of over 55% in size
#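 Cells were dispensed at 400 per well, compounds added by pin tool, plates incubated ≥48 hr at 37 °C, then CellTiter-Glo added for 30 min at room temperature before luminescence reading. Line: DT40 Tdp1-/- complemented with hTDP1; camptothecin omitted.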
# TGFb SMAD3 inh: qHTS for Inhibitors of TGF-b; Potency, µM (series often up to 46.1 µM), most hits filed as inhibitors; HepG2 CAGA-GFP TGF-b/SMAD3 reporter, GFP fluorescence, 18 h; TGF-beta stimulated, 500 pg/mL final; AID 588855, 2011; 1.2% of 410,000 active; further: nearly all actives have a fitted effect of over 65% in size
#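 Per well, imaged GFP fluorescence of HEPG2 CAGA-GFP cells gives the signal; cells get compound, then TGF-beta (500 pg/mL final), 18 h at 37 degrees C; %Activity versus -TGF-beta and +DMSO controls.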
# HepG2 viability: qHTS for Inhibitors of TGF-b: Cytotox Counterscreen | Potency, µM (doses to about 46.1 µM), actives largely listed as cytotoxic | 0.76% of 410,000 active | AID 588856, 2011 | HepG2 CAGA-GFP viability, ATP luminescence, 18 h
#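 HepG2 CAGA-GFP cells (1000/well, DMEM with 1% FBS) received compound, then TGF-beta at 500 pg/mL final, and were incubated 18 hours at 37 degrees C. Viability was read by CellTiter-Glo luminescence. Media-only wells were set as complete cell-killing and DMSO as no toxicity.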
# Numbers stand for hits; - = inactive; ? = inconclusive; . = no result given; [ ] = dose if it differs, or a comment. An excerpt weighted towards active compounds, which were near 17% of everything screened. The call rests on the fitted dose curve; in most records, active means well fitted curve in the direction sought with a large enough effect; inconclusive means small, poorly fitted or top-dose-only effect, or another doubt; inactive means no such curve, though single readings can be large; an effect the other way counts as inactive or inconclusive.
SMILES,TDP1 cell CPT,HT1080 IDH1KD tx,HT1080NT lethal,TDP1 cell noCPT,TGFb SMAD3 inh,HepG2 viability
Cn1cccc1C(=O)N1CCC2(CC1)CN(C(c1ccccc1)c1ccccc1)C2,?,.,.,11.6µM,.,.
Cc1ccc(-c2cn(-c3ccc(SC(F)F)cc3)c3[n+]2CCC3)cc1,0.65µM,?,-,0.46µM,-,-
CCN(CC)C(=O)Cn1cc(C(=O)C(=O)N2CCN(c3ccc(OC)cc3)CC2)c2ccccc21,-,-,-,-,-,-
CCn1c(=O)c2cc(C(=O)Nc3cccc(C(F)(F)F)c3)sc2c2ccccc21,7.3µM,.,.,9.2µM,-,-
CC(CNC(=O)C1CCN(C(=O)N2CCOc3ccc(Cl)cc32)CC1)c1ccccc1 (stereo unspecified),?,.,.,16.4µM,?,-
COc1cccc(-c2ccc(NC(=O)C3CCCN(Cc4ccc(CO)o4)C3)cc2)c1 (stereo unspecified),16µM,-,-,16µM,-,-
O=C(c1cc(-c2ccccc2)on1)N1CCOc2ccc(CN3CCOCC3)cc2C1,-[9.04 µM],.,.,?,.,.
COc1cccc(N2CCN(C(=O)c3nc(-c4ccc(Cl)cc4)n4c3CCCCC4)CC2)c1,?,.,.,?,16µM,-
Cc1ccc(Nc2c(-c3ccc(C)o3)nc3ncccn23)cc1,-,-,-,-,-,-
CC(=O)Nc1ccc(S(=O)(=O)NCCC(=O)OCc2ccc([N+](=O)[O-])cc2)cc1,13µM,-,-,16µM,-,-
CCNCCCNCCCCNCCCNCC,3.76µM,.,.,5.31µM,.,.
CCCCC1CCC(C(=O)N2CC(=O)Nc3ccc(Br)cc3C2c2ccc(F)cc2)CC1 (stereo unspecified),23µM,.,.,13µM,?,-
COc1ncc2nc(CCc3ccccc3)c(=O)n(Cc3cccs3)c2n1,?,.,.,21µM,.,.
Cc1ccc(NC(=O)c2oc3ccc(S(=O)(=O)N(C)C4CCCCC4)cc3c2C)cc1Cl,?,.,.,?,-,-
Nc1ncnc2c1ncn2C1OCC(O)C1O (stereo unspecified),18.4µM,-,-,13µM,-,-
COc1ccc(C(C)=O)cc1CSc1nc2ccccc2c(=O)n1-c1ccccc1,?,-,?,?,-,-
C=CCN(C(=O)CSc1nc2ccsc2c(=O)n1Cc1ccccn1)c1ccccc1,-,-,-,?,-,-
COc1ccc(CN2C(=O)c3cccc4cccc2c34)cc1F,-,-,-,-,-,-
CCN1CCN(S(=O)(=O)c2ccc(C)c([N+](=O)[O-])c2)CC1,-,-,-,-,-,-
CS(=O)(=O)Nc1cccc(-c2cc(NC=O)c3ncc(-c4ccc(F)c(Cl)c4)n3c2)c1,9.2µM,?,?,14.6µM,?,-
CSc1nc2ccccc2n1CC(=O)Nc1ccccc1,5.2µM,-,-,18µM,-,-
COc1ccc(NC(=O)c2cc(-c3ccc(F)cc3OC)n[nH]2)c(C)c1,?,-,-,?,-,-
Cc1c(C(=O)Nc2ccc(F)c(F)c2)oc2ccc(S(=O)(=O)N(C)C3CCCCC3)cc12,18µM,.,.,15µM,?,-
CCCCN1C(=O)N(c2ccccc2Cl)C(C)(O)CC1(C)C (stereo unspecified),-,-,-,?,-,-
CC1Cc2nc(SCC(=O)Nc3nccs3)n(Cc3ccccc3)c(=O)c2S1 (stereo unspecified),21µM,-,-,?,?,-
SMILES,TDP1 cell CPT,HT1080 IDH1KD tx,HT1080NT lethal,TDP1 cell noCPT,TGFb SMAD3 inh,HepG2 viability
COc1ccc(/C=N/NC(=O)c2ccoc2C)cc1CN1CCN(c2ccc(F)cc2)CC1,?,-,-,14.6µM,?,-
O=P(O)(O)OC(CO)CO,-,.,.,-,.,.
C=Nc1ccc(/C=C/c2ccnc3ccccc23)cc1,22µM,.,.,11µM,-,-
CCCc1cc(=O)[nH]c(Nc2ccc(OCC)cc2)n1,?,.,.,?,.,-
OCC[C@@H]1C[C@H](O)[C@@H](O)[C@]2(OCc3ccc(CO)cc32)O1,-,-,-,-,-,-
Cc1[nH]c(=O)c(C#N)c(C)c1CCC(=O)NCc1ccc(Cl)cc1,-,-,-,-,-,-
Cc1ccc(Cc2c(-c3cccc(Cl)c3)nc3c(C)cc(Br)cn23)cc1,14.6µM,-,-,20.6µM,-,-
COc1ccc2c3c(n(C(=O)OC(C)(C)C)c2c1)C1CC=C(COC(C)=O)CN1CC3 (stereo unspecified),16.4µM,-,-,16.4µM,.,.
COC(=O)c1c(NC(=O)c2nc(SCc3cccc(C)c3)ncc2Cl)sc2c1CCCC2,-,.,.,-,-,-
O=C(CC(c1ccccc1)c1cc(Br)ccc1O)NCc1ccco1 (stereo unspecified),?,?,?,?,?,-
CCCn1c(C)cc(/C=C(\C#N)C(=O)OCC(=O)Nc2ccc(OC)c(Cl)c2)c1C,-,-,-,12µM,-,-
COc1cccc2cc(-c3nc4sc5c(c4c(=O)[nH]3)CCC(C(C)(C)C)C5)c(=O)oc12 (stereo unspecified),-,.,.,-,-,-
Cn1c(=O)[nH]c(=O)c2c1nc(N1CCCCCC1)n2CCSc1nc2ccccc2o1,-,-,-,-,-,-
CC1=NN(c2ccccc2)C(=O)C1C(=O)c1ccc(Cl)cc1 (stereo unspecified),21µM,-,?,23µM,-,-
CC(C)CN1CCC(=O)N(C(CSc2ccc(Br)cc2)Cc2ccccc2)CC1 (stereo unspecified),.,.,.,.,-,-
Nc1ccc(/C=C/C(=O)c2ccco2)cc1,-,-,-,?,-,-
CC(=O)N1CCN(C(=O)c2cc(S(=O)(=O)N3CCN(c4ccccc4)CC3)ccc2Cl)CC1,?,-,-,10µM,-,-
CCCCOC(=O)c1ccc(NC(=O)C(=O)NCCN(C)C)cc1,?,-,-,21µM,-,-
CC(=O)c1cccc(NC(=O)c2ccc(N(C)S(C)(=O)=O)cc2)c1,-,-,-,-,-,-
CCN(Cc1ccccc1)S(=O)(=O)c1ccc(-c2coc(C)n2)cc1,13µM,.,.,23µM,-,-
Cc1ccc(Cl)cc1N1CCN(C(=O)C2CCN(S(=O)(=O)Cc3ccccc3)CC2)CC1,4.1µM,.,.,13µM,-,-
